# PubChem BioAssay (Tox21)
# Results filed as inconclusive are left out. Entries that show only a call come without a potency. Values without a mark were called inactive. Activity calls are given as the source filed them. Calls follow the shape of the dose curve; as a rule, active = well fitted inhibition curve with a large enough effect in the repeat runs; inconclusive = weak or mixed curves; inactive = no such curve, though single readings can be large or run the other way.
# Target: Cytochrome P450 3A4 (Homo sapiens) (UniProt P08684)
# Sequence (P08684 whole entry, looked up): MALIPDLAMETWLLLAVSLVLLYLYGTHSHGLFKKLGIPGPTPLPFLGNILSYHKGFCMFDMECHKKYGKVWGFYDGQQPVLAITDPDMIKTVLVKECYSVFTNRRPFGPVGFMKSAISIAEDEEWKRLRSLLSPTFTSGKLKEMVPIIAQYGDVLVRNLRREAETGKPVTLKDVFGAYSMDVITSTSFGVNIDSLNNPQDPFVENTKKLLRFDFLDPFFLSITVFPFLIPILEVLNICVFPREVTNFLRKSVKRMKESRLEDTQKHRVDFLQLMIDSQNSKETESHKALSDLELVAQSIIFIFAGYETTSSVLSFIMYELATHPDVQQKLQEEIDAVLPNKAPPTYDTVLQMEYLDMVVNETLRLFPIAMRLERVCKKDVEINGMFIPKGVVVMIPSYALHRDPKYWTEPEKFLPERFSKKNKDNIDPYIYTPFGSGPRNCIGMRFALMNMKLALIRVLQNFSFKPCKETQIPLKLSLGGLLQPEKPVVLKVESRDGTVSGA
# Test: Cytochrome P450 Family 3 Subfamily A Member 4 (CYP3A4) small molecule antagonists: luciferase reporter qHTS assay (AID 1671201); also: nearly all actives have a fitted effect of over 50% in size
# Conditions: P450-Glo CYP3A4 enzyme, luciferin luminescence, 1 h; series mostly up to 115 µM
# Source text: National Center for Advancing Translational Sciences [NCATS]
# U.S. Environmental Protection Agency [EPA]
# National Institutes of Environmental Health Sciences [NIEHS]
# National Toxicology Program [NTP]
# U.S. Food and Drug Administration [FDA]
# Cytochrome P450 (CYP) enzymes are membrane-bound hemeproteins that play a key role in metabolism of drugs and xenobiotics. Evaluation of the effect of chemicals on CYP isozymes is useful to minimize the adverse drug reactions and toxicities in drug development process. Tox21 chemicals were tested for their effect on CYP enzyme activities by using P450-Glo (TM) screening systems (Promega Corporation, Madison, WI). These systems provide a luminescent method containing proluciferin substrates and are converted to luciferin products by CYP isozymes. The luciferin products formed are detected with a luciferin detection reagent, and the amount of light produced is proportional to CYP activity. P450-Glo (TM) CYP3A4 screening system (Catalog. No. V9910) was used to detect the compounds that interfere in CYP3A4 activity. The positive control compound used for CYP3A4 assay is ketoconazole (Sigma-Aldrich, St. Louis, MO).
# Tox21 Assay Protocol Summary:
# Two ul of enzyme-substrate mix was dispensed into medium binding white/solid 1536-well plates (Greiner Bio-One North America Inc., Monroe, NC) using a BioRaptr Flying Reagent Dispenser (FRD, Beckman Coulter, Brea, CA). Compounds dissolved in DMSO and positive control (ketoconazole) were transferred to the assay plates at 23 nl using a Pintool station (Wako, San Diego, CA). The assay plates were incubated at room temperature for 10 min. Then 2 ul of NADPH regeneration solution was added to each well of the assay plates using an FRD and incubated at room temperature for 1 h. The reaction was stopped by adding 4 ul of detection reagent using an FRD and after 20 min incubation at room temperature the luminescence signal was measured using a ViewLux plate reader (Perkin Elmer, Shelton, CT). Data were expressed as relative luminescence units.
# Potency is read from the fitted curve at half-maximal effect.
Structure (SMILES),Potency,"activity change, negative = inhibition"
COCCOCCOCCOCCO,inactive,
CCCCCCOc1ccccc1C(N)=O,inactive,
C=C(C)C(=O)OCCOP(=O)(O)OCCOC(=O)C(=C)C,inactive,
CC(=O)Nc1ccc(S(=O)(=O)Nc2ccc([N+](=O)[O-])cc2)cc1,inactive,
CCC(CC)CO,inactive,
CN(C)C(=O)CNC(=O)Cc1ccccc1,inactive,
COc1cc(N)ccc1C,11.1 µM (active),
O=C(O)Cc1cn(-c2ccccc2)nc1-c1ccc(Cl)cc1,inactive,
CCOC(=O)c1ncn2c1CN(C)C(=O)c1cc(F)ccc1-2,inactive,
CCC(C)(CCC(C)C)C(=O)O (stereo not given),inactive,
COC(=O)CCCCCCCC(=O)OC,inactive,
CCC(C=O)CC,inactive,
COc1ccc(-c2cc(=O)c3c(O)cc(O[C@@H]4O[C@H](CO[C@@H]5O[C@@H](C)[C@H](O)[C@@H](O)[C@H]5O)[C@@H](O)[C@H](O)[C@H]4O)cc3o2)cc1O,inactive,
Brc1ccc(-c2ccccc2)cc1,inactive,
OCCC(F)(F)C(F)(F)C(F)(F)C(F)(F)C(F)(F)C(F)(F)C(F)(F)C(F)(F)F,inactive,
O=C(O)Cc1ccc(Cl)cc1Cl,inactive,
Oc1cn2c(n1)Nc1ccc(Cl)c(Cl)c1C2,,40.9% [at 23.6 µM]
COCCOCCOCCOCCOCCO,inactive,
Cc1ccccc1OCC(O)CO (stereo not given),inactive,
CC(C)(C)c1nnc(NS(=O)(=O)c2ccc(N)cc2)s1,inactive,

Structure (SMILES),Potency,"activity change, negative = inhibition"
C=COCCOCCOCCOC=C,inactive,
OCCN(CCO)c1cccc(Cl)c1,inactive,
CC1=CCC(C(C)C)=CC1,inactive,
CC(C)=CCOC(=O)c1ccccc1,inactive,
CCN1CCc2nc(N)oc2CC1,inactive,
Nc1ccc(S(=O)(=O)Nc2ccc(Cl)nn2)cc1,inactive,
CN=C(NC#N)Nc1ccc(C2=NNC(=O)CC2C)cc1 (stereo not given),inactive,
CC(C)C(=O)OCCc1ccccc1,inactive,
COC(=O)CCc1ccc(OCC(O)CNC(C)C)cc1 (stereo not given),inactive,
CCCCCCCCCC(C)=O,inactive,
CC(=O)c1ccc2c(c1)Cc1ccccc1-2,inactive,
Cc1c(I)c(=O)n(-c2ccccc2)n1C,inactive,
N[C@@H](COP(=O)(O)O)C(=O)O,,2.53% [at 23.6 µM]
N#Cc1ccc(C(=O)O)cc1,inactive,
CCOC(=O)/C=C/c1ccccc1,inactive,
CCCCOC(=O)c1ccccc1,inactive,
CC(C)(C)c1cc(CCC(=O)NN)cc(C(C)(C)C)c1O,0.159 µM (active),
CCn1ccc(NS(=O)(=O)c2ccc(N)cc2)nc1=O,inactive,
C=C1CC/C=C(\C)CC[C@@H]2[C@@H]1CC2(C)C,inactive,
CN1CCN(CC(=O)N2c3ccccc3C(=O)Nc3cccnc32)CC1,,4.83% [at 10.5 µM]
